Results on 94 compounds are retold here after PubChem BioAssay AID893 (National Center for Advancing Translational Sciences (NCATS), 2007).

Several values for one entry are separate records, joined by “and”; a condition that tells them apart may be missing. Equal entries are not always repeated. Screen size: about 75,000 compounds; about 5,700 (7.6%) were called active. Roughly 7% stayed inconclusive and do not appear here. The entries come from a sample that favours actives as a whole. A call without a number means that no potency is given here. Unmarked numbers belong to inactive results. Calls follow the shape of the dose curve; as a rule, active = well fitted inhibition curve with a large enough effect; inconclusive = small, poorly fitted or top-dose-only effect; inactive = no such curve, though single readings can be large or run the other way.
Potency is read from the fitted curve at half-maximal effect.

The target of the assay is 3-hydroxyacyl-CoA dehydrogenase type-2 (Homo sapiens) (UniProt Q99714). The assay is described as follows: qHTS Assay for Inhibitors of HSD17B4, hydroxysteroid (17-beta) dehydrogenase 4.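 Also: the protocol describes HADH2 (HSD17B10) and not the HSD17B4 of the title; nearly all actives have a fitted effect of over 70% in size.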 As to conditions: recombinant HSD17B10, NADH fluorescence kinetic; series mostly up to 57.1 µM. The method in brief: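 Enzyme plus compound, 15 min room temperature; substrate mix added (NAD+ 1 mM, beta-hydroxybutyryl-CoA 90 uM final); plates read kinetically for NADH fluorescence. HADH2 was His-tagged, E. coli-derived, 20 nM.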
On to `CN1CCc2nc(-c3ccccc3)c(-c3ccccc3)cc2C1`, for which the activity change, negative = inhibition was 2.91% [at 11.4 µM].

Consider `CC[C@H](c1ccccc1)c1cc(C(C)(C)C)cc(C(C)(C)C)c1O`, for which the activity change, negative = inhibition was -3.63% [at 11.4 µM].

In the case of `O=C(Nc1cccc(OCC(=O)N2CCOCC2)c1)C1CCCCC1`, the Potency entry is “inactive”.

Turning to `CCCCOc1ccc(C(=O)NCc2ccco2)cc1`, the Potency result is “inactive”.

As for `O=C1CC(c2cccc(Br)c2)C2=C(CCCC2=O)N1` (centres undefined), the Potency entry is “inactive”.

With `CC(C)OCCCNc1ncnc2c1[nH]c1ccc(F)cc12`, the Potency was 25.1 µM (active).

In the case of `O=C(NC1CCCCC1)C1CCCN(S(=O)(=O)c2cccs2)C1` (centres undefined), the Potency entry was “inactive”.

For `CCSc1nc(C)nc2c1oc1ccccc12`, the Potency result is “inactive”.

Consider `CCCN1C(=O)C(NC(C)=O)c2cc(OC)ccc21` (centres undefined), for which the Potency entry was “inactive”.

Regarding `O=c1[nH]c(-c2cccs2)nc2ccccc12`, the Potency entry is “inactive”.

Take `Fc1ccc(-c2nnc(CSc3nnc(-c4ccc5c(c4)OCO5)o3)o2)cc1`: the Potency result is “inactive”.

Consider `O=C(Cn1nc(Cc2cccnc2)c2ccccc2c1=O)NCC1CCCO1` (centres undefined), for which the Potency entry was “inactive”.

With `COc1ccc(C2CC(=O)c3c(O)cc(OC4OC(COC5OC(C)C(O)C(O)C5O)C(O)C(O)C4O)cc3O2)cc1O` (centres undefined), the Potency entry is “inactive”.

As to `Cc1ccc2nc(NC3=NCN(CCc4ccccc4)CN3)nc(C)c2c1`, the Potency entry was “inactive”.

On to `Cc1ccc(Oc2nc3ccccc3n3c(C)nnc23)cc1`, for which the Potency result is “inactive”.

Take `Nc1c(C(=O)NCc2ccccc2)nnn1Cc1cccc(Cl)c1`: the Potency result was “inactive”.

Turning to `CCc1nc(Nc2ccc3nccnc3c2)c2oc3ccccc3c2n1`, the Potency is 12.6 µM (active).

On to `COC(=O)C1=C(C)N(Cc2ccccc2)C2=C3C(=O)N(c4ccccc4)C(=O)C3[C@@](O)(C(=O)OC)C(=O)N2C1c1ccccc1` (some centres undefined), for which the activity change, negative = inhibition was 6.04% [at 11.4 µM] and 0.0692% [at 11.4 µM].

Turning to `CCNCCCNCCCNCCCNCC`, the Potency entry is “inactive”.

`Cc1ccc(S(=O)(=O)c2c(N)n(C)c3nc4ccccc4nc23)cc1`: the Potency was 25.1 µM (active).

In the case of `COc1ccc(-n2c(C)nc3c(cnn3-c3ccccc3)c2=O)cc1`, the Potency result was “inactive”.

For `CN/C(=C\[N+](=O)[O-])NCCSCc1csc(CN(C)C)n1`, the Potency entry is “inactive”.

`COc1cccc(Nc2nnc(SCC(=O)N3CC(C)OC(C)C3)s2)c1` (centres undefined): the Potency result is “inactive”.

In the case of `O=C(COc1ccccc1F)NC1CC1`, the Potency result is “inactive”.

`CSc1sc(C)cc1C1C(C#N)=C(N)N(c2cccnc2)C2=C1C(=O)CCC2` (centres undefined): the Potency is 15.8 µM (active).

Turning to `Cc1nc2cnc(N3CCN(C)CC3)nc2n(CCC#N)c1=O`, the Potency is 31.6 µM (active).

Take `c1ccc(CSCCc2ccncc2)cc1`: the activity change, negative = inhibition is 1.7% [at 11.4 µM].

Consider `O=C(NCc1ccccn1)c1cnc2sccn2c1=O`, for which the Potency is 25.1 µM (active).

In the case of `Cc1ccc2c(NC(=O)C3CC3)cccc2n1`, the Potency entry was “inactive”.

Regarding `COc1ccc(Cn2cccc(NC(=O)Nc3ccc(C#N)cc3)c2=O)cc1`, the Potency was 15.8 µM (active).

In the case of `COC(=O)[C@@]1(Cc2ccc(F)cc2)[C@@H]2[C@@H](CC(=O)[C@H]2CC(=O)C(=O)N2CCCC2)CN1C(=O)c1ccccc1`, the Potency entry was “inactive”.

With `CC(Cc1ccccc1)C(=O)N(C)Cc1ccccc1` (centres undefined), the Potency result is “inactive”.

In the case of `CC1O[C@@H](Oc2c(-c3ccc(O)c(O)c3)oc3cc(O)cc(O)c3c2=O)C(O)C(O)C1O` (some centres undefined), the Potency result is “inactive”.

In the case of `CCOc1ccc(CCNC(=O)C2CCN(c3ccc(N4CCOCC4)nn3)CC2)cc1OCC`, the Potency was 25.1 µM (active).

Turning to `O=C(CSc1nc2ccccc2o1)N1CCN(c2ccc(Cl)cc2)CC1`, the Potency entry was “inactive”.

Consider `N#Cc1nc(Cc2ccccc2)oc1NCCc1ccccc1`, for which the Potency entry is “inactive”.

Take `COc1ccc2oc(=O)c(C(=O)N3CCN(c4ccccc4F)CC3)cc2c1`: the Potency is 25.1 µM (active).

On to `CCCCCN(C(=O)NC(=O)Nc1ccccc1C)S(C)(=O)=O`, for which the Potency result is “inactive”.

On to `C=CCSc1nc2c(c(=O)[nH]1)C(C(C)C)C(C#N)=C(N)O2` (centres undefined), for which the Potency entry was “inactive”.

`CCOC(=O)C1CCN(C(=O)c2oc3ccc(S(=O)(=O)N4CCCCCC4)cc3c2C)CC1`: the Potency entry is “inactive”.

For the compound `CCOC(=O)c1c(CN2CCOCC2)n(-c2ccccc2)c2ccc(O)cc12`, the Potency entry is “inactive”.

Take `ON=C1/C(=N\O)CC2(C/C1=N/O)OCCO2`: the Potency result is “inactive”.

For the compound `CCOC(=O)c1cc(-c2ccc(Cl)s2)nc2c1c(C)nn2C`, the Potency was 31.6 µM (active).

Turning to `COC(=O)c1ccc(NC(=O)CSc2nnc(-c3ccncc3)n2C)cc1`, the Potency entry is “inactive”.

As to `C[C@@H](c1ccccc1)N1C(=O)[C@H]2[C@H]3[C@H](O)[C@H](O)C/C(=N/OC[C@@H](O)COCc4ccco4)[C@@H]3CC[C@@H]2C1=O`, the activity change, negative = inhibition was 1.97% [at 11.4 µM].

Take `Cc1ccc(S(=O)(=O)NCc2nc3ccccc3c(=O)n2N)cc1`: the Potency entry is “inactive”.

With `CC1=C(/C=C/C(C)=C/C=C/C(C)=C/C=C/C=C(C)/C=C/C=C(C)/C=C/C2=C(C)CCCC2(C)C)C(C)(C)CCC1`, the Potency entry was “inactive”.

Take `O=C(NCc1ccccn1)c1ccc2nc(-c3ccco3)c(-c3ccco3)nc2c1`: the Potency is 12.6 µM (active).

For `Cc1cc(Nc2cccc(F)c2)n2ncnc2n1`, the Potency result is “inactive”.

Consider `O=S(=O)(CCc1nc2ccccc2o1)c1ccc(Cl)cc1`, for which the Potency result is “inactive”.

With `CCCN(CCC)CCNC(=O)c1cc2c(C)nc3ccccc3c2o1`, the Potency result is “inactive”.

For `COc1cc2nc(N3CCN(C(=O)[C@@H]4CCCO4)CC3)nc(N)c2cc1OC`, the Potency is 12.6 µM (active).

Consider `COc1c(C(C)C)oc2cc3oc(=O)ccc3cc12`, for which the Potency entry is “inactive”.

Regarding `COc1ccccc1N1CCN(C[C@@H]2CN3C(=O)N(C)c4ccccc4C3=N2)CC1`, the Potency result is “inactive”.

Consider `O=C(CSc1nnc(-c2ccc(NS(=O)(=O)c3ccccc3)cc2)o1)NCC1CCCO1` (centres undefined), for which the Potency entry was “inactive”.

Take `CCCCNC(=O)CSc1nnc(-c2ccco2)n1C`: the Potency result was “inactive”.

As to `CC(=O)OCC(=O)[C@@]1(O)CCC2C3CCC4=CC(=O)CC[C@]4(C)C3C(=O)C[C@]21C` (some centres undefined), the Potency result is “inactive”.

For `COc1cccc(Nc2ncc3ncc(=O)n(C4CC4)c3n2)c1`, the Potency entry is “inactive”.

On to `Cc1nn(CC(=O)Nc2ccc3c(c2)nc(CN2CCCCC2)n3C)c(=O)c2ccccc12`, for which the Potency entry was “inactive”.

Turning to `COC(=O)c1c(NC(=O)CSc2nncs2)sc2c1CCCCC2`, the Potency result is “inactive”.

Take `CCCC(Cl)CCCC(Cl)CCC(Cl)CCC(Cl)CCC(Cl)CCCC(Cl)CCC` (centres undefined): the Potency entry is “inactive”.

With `CC(C)(C)Nc1c(N)c(=O)oc2ccccc12`, the Potency entry is “inactive”.

In the case of `C#CCNc1nc(C(C)C)nc2c1nnn2Cc1ccccc1F`, the Potency entry was “inactive”.

For the compound `CCOC(=O)c1cc(NC(=O)SCC(=O)O)c(C)nc1C`, the Potency result is “inactive”.

As for `O=c1c(-c2ccc(F)cc2)nc2cnc(N3CCNCC3)nc2n1Cc1cccs1`, the Potency result is “inactive”.

With `O=C(Nc1ccccc1)N[C@H]1C[C@H](C(=O)O)Nc2cc(Cl)cc(Cl)c21`, the Potency result is “inactive”.

Regarding `COc1ccc(OCCCC(=O)Nc2nnc(C3CCCO3)s2)cc1` (centres undefined), the Potency result is “inactive”.

As to `Cn1nc(-c2ccc(Cl)cc2)c2cc(C(=O)NCc3ccco3)sc21`, the Potency is 31.6 µM (active).

On to `CO/N=C(\C(=O)N[C@@H]1C(=O)N2C(C(=O)O)=C(COC(C)=O)CS[C@H]12)c1csc(N)n1` (stereo in doubt), for which the Potency entry was “inactive”.

Take `CCCCCC(=O)Nc1ccc2oc(-c3ccncc3)nc2c1`: the Potency was 31.6 µM (active).

On to `CCOC(=O)N1CCC(Nc2c(NCCN3CCN(c4cccc(Cl)c4)CC3)c(=O)c2=O)CC1`, for which the Potency result was “inactive”.

As to `CCCCCCCCCc1ccc(OCCOCCOCCOCCOCCOCCOCCOCCOCCO)cc1`, the Potency entry is “inactive”.

As to `Cn1c(C(=O)N2CCC(C(N)=O)CC2)cc2c(=O)n(C)c3ccccc3c21`, the Potency entry was “inactive”.

On to `Cc1ccccc1OCCC(=O)Nc1c(C)n(C)n(-c2ccccc2)c1=O`, for which the Potency result is “inactive”.

Take `CC(C)C(N)C(=O)OCCOCn1cnc2c(=O)[nH]c(N)nc21` (centres undefined): the Potency result is “inactive”.

Take `COC(=O)c1cn(C)c2ccc(S(=O)(=O)N3CC(C)CC(C)C3)cc2c1=O` (centres undefined): the Potency result was “inactive”.

Take `COCCNCCOCCOc1cccc(OC)c1`: the Potency entry was “inactive”.

As to `Cc1nc(NC(=O)C23CCC(C)(C(=O)O2)C3(C)C)sc1C` (centres undefined), the Potency result was “inactive”.

In the case of `O=C(CCS(=O)(=O)Cc1ccccc1F)NCCCN1CCCCC1`, the Potency result was “inactive”.

With `Cc1cc(C)c2[nH]c(=O)c(C(c3nnnn3Cc3ccc4c(c3)OCO4)N3CCCC3)cc2c1` (centres undefined), the Potency entry is “inactive”.

For the compound `O=C(O)c1ccc(C(=O)O)c2c(C(=O)O)ccc(C(=O)O)c12`, the activity change, negative = inhibition is -1.54% [at 11.4 µM].

Turning to `CN(C(=O)COc1nnc(-c2cccs2)c(-c2cccs2)n1)c1ccccc1`, the Potency result was “inactive”.

For `N#CCC(=O)NC(=O)NCC1CC1`, the Potency result was “inactive”.

As to `C[C@H]1O[C@@H](CC(=O)O)Cc2c1c(O)c1c(O)cc(-c3cc(=O)c4c(=O)c5c(c(=O)c=4c3=O)C[C@H](CC(=O)O)O[C@@H]5C)c(O)c1c2O`, the Potency was 3.98 µM (active).

In the case of `CCN(CC)CCCCn1c(-c2ccccc2)nc2c(N3CCOCC3)nc(C)nc21`, the Potency was 20 µM (active).

As for `COCCCN(C(=O)Cn1ncc2c(=O)oc3ccc(C)cc3c21)C(C)c1ccncc1` (centres undefined), the Potency entry was “inactive”.

For `O=C1c2cccc3cccc(c23)N1CN1CCN(c2ccccn2)CC1`, the Potency result was “inactive”.

As for `O=c1c(-c2ccccc2)coc2c(CN3CCOCC3)c(O)ccc12`, the Potency was 31.6 µM (active).

In the case of `CCOC(=O)CSc1nnc(CNC(=O)Cc2ccccc2)n1-c1ccccc1OC`, the Potency entry is “inactive”.

Regarding `Cc1cccc(CNc2cc(-c3ccccc3Cl)ncn2)c1`, the Potency entry is “inactive”.

Turning to `COc1ccc2c(c1OC)C(=O)N(c1ncn[nH]1)C2`, the Potency was 31.6 µM (active).

Take `COCC(=O)Nc1nnc(COc2ccccc2)s1`: the Potency entry is “inactive”.

Turning to `COc1cccc(NC(=O)Nc2nnc(N3CCCCC3C)s2)c1` (centres undefined), the Potency result is “inactive”.

Regarding `O=C(O)c1ccc(NC(=O)c2cccs2)cc1`, the Potency result was “inactive”.
